# Measurements reported in PubChem BioAssay (Tox21).
# Activity calls are given as the source filed them. A call without a number means that no potency is given here. Calls follow the shape of the full dose curve.
# Test: qHTS assay to identify small molecule agonists of the sonic hedgehog signaling (Shh) pathway (AID 1259368); also: nearly all actives have a fitted effect of over 15% in size
# Conditions: NIH/3T3 Gli1-Luc reporter, luciferase, 24 h; series mostly up to 92.4 µM
# Excerpt: National Center for Advancing Translational Sciences [NCATS]
# NIH Chemical Genomics Center [NCGC]
# U.S. Environmental Protection Agency [EPA]
# National Institutes of Environmental Health Sciences [NIEHS]
# National Toxicology Program [NTP]
# The sonic hedgehog (Shh) pathway is essential for normal embryonic development. Dysregulation of the Shh pathway can cause severe developmental defects in organs. Therefore chemicals that interfere with the pathway are potential developmental toxicants. A cell line designated 3T3Gli1-Luc (DMB/OARSA/CFSAN/FDA, Laurel, MD), a NIH/3T3 derived clone containing stably integrated Gli1-Luc reporter is used to detect chemical interference of the Shh pathway, by changes in the expression of the firefly Luc gene under the control of the Gli1 transcriptional response element. This cell line was used to screen Tox21 libraries for identifying and prioritizing the potential developmental toxicants that interfere Shh pathway.
# 3T3 Gli1-Luc cells were dispensed at 2,000 per well in 5uL of culture medium into white solid bottom 1536-well plates (Greiner Bio-One, Monroe, NC) using a Multidrop Combi (Thermo Scientific, Waltham, MA) dispenser. The assay plates were incubated at 37 C and 5% CO2 for 4hr, and then 23nL of compounds dissolved in DMSO and positive control were transferred using a Pintool station (Wako, San Diego, CA). The assay plates were incubated at 37C and 5% CO2 for 24hr. For luciferase read, 4uL of Amplite Luciferase reporter gene assay reagent (AAT Bioquest, Inc. Sunnyvale, CA) was added to each well of the assay plates using Flying Reagent Dispenser (FRD, Aurora Discovery, San Diego, CA) and incubated at room temperature for 30min. The luminescence signal was measured using a ViewLux plate reader (Perkin Elmer, Shelton, CT).
# Potency is read from the fitted curve at half-maximal effect.
row,SMILES,Potency
1,C[C@]12CC[C@H]3[C@@H](CCC4=CC(=O)CC[C@@]43C)[C@@H]1CC[C@@H]2C(=O)CO,inactive
2,NC=O,inactive
3,O=S(=O)(O)c1ccc(O)cc1,inactive
4,COC(C)COC(C)COC(C)CO (stereo not given),inactive
5,O=C(COc1ccc(Cl)cc1)N1CCN(Cc2ccc3c(c2)OCO3)CC1,inactive
6,CCOC(=O)C(C#N)=C(c1ccccc1)c1ccccc1,inactive
7,O=[N+]([O-])c1ccc2c(c1)Cc1ccccc1-2,inactive
8,CC(C)OC(=O)C(C)(C)Oc1ccc(C(=O)c2ccc(Cl)cc2)cc1,inactive
9,CN(C)CCN(Cc1cccs1)c1ccccn1,inactive
10,Cc1ccc(C(=O)c2cc(O)c(O)c([N+](=O)[O-])c2)cc1,inactive
11,CC(CCC(=O)O)(c1ccc(O)cc1)c1ccc(O)cc1,inactive
12,Clc1nc(Cl)c(Cl)c(Cl)c1Cl,inactive
13,Cc1c(C(N)=O)cc([N+](=O)[O-])cc1[N+](=O)[O-],inactive
14,NNc1ccc(C(=O)O)cc1,5.5 µM (active)
15,COc1cc([C@@H]2c3cc4c(cc3[C@H](O)[C@H]3COC(=O)[C@H]23)OCO4)cc(OC)c1OC,inactive
16,Cc1ccc(C)c(O)c1C,inactive
17,CCCC(=O)O,inactive
18,C=C(C)C1CC=C(C)CC1 (stereo not given),inactive
19,O=C(/C=C/c1ccccc1)OCc1ccccc1,inactive
20,CN(C)C(=N)N=C(N)N,inactive

row,SMILES,Potency
1,O=C(c1ccccc1)c1ccc(O)cc1O,inactive
2,OCCO,inactive
3,O=CCc1ccccc1,inactive
4,Brc1cc(Oc2cc(Br)c(Br)c(Br)c2Br)c(Br)c(Br)c1Br,inactive
5,Cc1cccc([N+](=O)[O-])c1C,inactive
6,O=C(O)c1ccccc1Nc1cccc(C(F)(F)F)c1,inactive
7,CC1=CC2C3CC(C=C3C)C2C1 (stereo not given),inactive
8,CNCCCC12CCC(c3ccccc31)c1ccccc12,inactive
9,O=C(Nc1ccc([N+](=O)[O-])cc1Cl)c1cc(Cl)ccc1O,inactive
10,CC(=O)CC/C=C(\C)CCC=C(C)C,inactive
11,CCC(C)CO (stereo not given),inactive
12,C[Si](C)(C)O[Si](C)(C)C,inactive
13,O=C1OC2(c3cc(Br)c(O)c(Br)c3Oc3c2cc(Br)c(O)c3Br)c2c(Cl)c(Cl)c(Cl)c(Cl)c21,inactive
14,COc1ccc(OC)c(C(O)CNC(=O)CN)c1 (stereo not given),inactive
15,CCCCNS(=O)(=O)c1ccccc1,inactive
16,OC(CCl)CCl,inactive
17,COC(=O)CCC(=O)OC,inactive
18,O=CCCCC=O,inactive
19,CCCCCCCCCCCO,inactive
20,OC1CCCCCCCCCCC1,inactive
